Source: PubChem BioAssay AID1159580 (chemical genetic matrix, 2015)
About 2,000 (36%) of roughly 5,500 compounds were called active. Inconclusive results (about 18%) are left out. Cut-off read from the data, not from the text of the source: active = normalized growth mostly below about 0.91 (no sharp cut-off); inconclusive = no clear call, values can overlap the other calls; inactive = mostly above about 0.92. The list shows a part of the results.

Test: chemical genetic growth profiling, strain panel (AID 1159580);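 note: tested at 20 µM; growth read once vehicle control cultures reached saturation at 30 °C; 1 = growth at the plate median or of vehicle wells; lower values mean less growth of the strain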
Settings: growth OD

Measured: normalized growth

C[C@@H]1C[C@@H]([C@H](O)CC2CC(=O)NC(=O)C2)C(=O)[C@@H](C)C1
active: S. cerevisiae deletion strains, locus YJR075W, strain HOC1, active compounds read low 0.0698 | S. cerevisiae deletion strains, locus YKL009W, strain mrt4, active compounds read low 0.0696 | S. cerevisiae deletion strains, locus YKL068W, active compounds read low 0.0541 | S. cerevisiae deletion strains, locus YKL085W, strain MDH1 (second series), active compounds read low 0.0512 | S. cerevisiae deletion strains, locus YKL085W, strain MDH1, active compounds read low 0.0512 | S. cerevisiae deletion strains, locus YKL160W, strain elf1, active compounds read low 0.0661 | S. cerevisiae deletion strains, locus YKL190W, strain CNB1, active compounds read low 0.0498 | S. cerevisiae deletion strains, locus YKR001C, strain vps1, active compounds read low 0.0635 | S. cerevisiae deletion strains, locus YKR026C, strain gcn3, active compounds read low 0.0607 | S. cerevisiae deletion strains, locus YKR091W, strain srl3, active compounds read low 0.0583 | S. cerevisiae deletion strains, locus YLL001W, strain dnm1, active compounds read low 0.0597 | S. cerevisiae deletion strains, locus YLL026W, active compounds read low 0.0551 | S. cerevisiae deletion strains, locus YLL041C, strain sdh2, active compounds read low 0.0553 | S. cerevisiae deletion strains, locus YLR027C, strain aat2, active compounds read low 0.0609 | S. cerevisiae deletion strains, locus YLR039C, strain RIC1, active compounds read low 0.0922 | S. cerevisiae deletion strains, locus YLR058C, strain SHM2, active compounds read low 0.041 | S. cerevisiae deletion strains, locus YLR102C, strain apc9, active compounds read low 0.0592 | S. cerevisiae deletion strains, locus YLR113W, strain HOG1, active compounds read low 0.12 | S. cerevisiae deletion strains, locus YLR221C, strain rsa3, active compounds read low 0.0588 | S. cerevisiae deletion strains, locus YLR258W, strain gsy2, active compounds read low 0.0568 | S. cerevisiae deletion strains, locus YLR262C, strain YPT6 (second series), active compounds read low 0.0723 | S. cerevisiae deletion strains, locus YLR262C, strain YPT6, active compounds read low 0.108 | S. cerevisiae deletion strains, locus YLR268W, strain sec22, active compounds read low 0.0667 | S. cerevisiae deletion strains, locus YLR320W, strain mms22, active compounds read low 0.0766 | S. cerevisiae deletion strains, locus YLR330W, strain CHS5, active compounds read low 0.0515 | S. cerevisiae deletion strains, locus YLR342W, strain FKS1 (second series), active compounds read low 0.0688 | S. cerevisiae deletion strains, locus YLR342W, strain FKS1, active compounds read low 0.0659 | S. cerevisiae deletion strains, locus YLR357W, strain rsc2, active compounds read low 0.119 | S. cerevisiae deletion strains, locus YLR370C, strain arc18, active compounds read low 0.0598 | S. cerevisiae deletion strains, locus YLR371W, strain rom2, active compounds read low 0.0594 | S. cerevisiae deletion strains, locus YLR384C, strain iki3, active compounds read low 0.0596 | S. cerevisiae deletion strains, locus YLR418C, strain cdc73, active compounds read low 0.0977 | S. cerevisiae deletion strains, locus YML016C, strain PPZ1, active compounds read low 0.055 | S. cerevisiae deletion strains, locus YML032C, strain rad52, active compounds read low 0.0671 | S. cerevisiae deletion strains, locus YML120C, strain ndi1, active compounds read low 0.0554 | S. cerevisiae deletion strains, locus YML124C, strain tub3, active compounds read low 0.0568 | S. cerevisiae deletion strains, locus YMR058W, strain fet3, active compounds read low 0.0596 | S. cerevisiae deletion strains, locus YMR078C, strain ctf18, active compounds read low 0.0691 | S. cerevisiae deletion strains, locus YMR125W, strain sto1, active compounds read low 0.0765 | S. cerevisiae deletion strains, locus YMR129W, active compounds read low 0.0549 | S. cerevisiae deletion strains, locus YMR205C, strain PFK2, active compounds read low 0.0823 | S. cerevisiae deletion strains, locus YMR223W, strain ubp8, active compounds read low 0.065 | S. cerevisiae deletion strains, locus YMR231W, strain pep5, active compounds read low 0.0689 | S. cerevisiae deletion strains, locus YMR263W, strain SAP30, active compounds read low 0.0637 | S. cerevisiae deletion strains, locus YMR307W, strain GAS1, active compounds read low 0.121 | S. cerevisiae deletion strains, locus YNL067W, strain RPL9B, active compounds read low 0.0574 | S. cerevisiae deletion strains, locus YNL071W, strain lat1, active compounds read low 0.0587 | S. cerevisiae deletion strains, locus YNL128W, strain TEP1, active compounds read low 0.0594 | S. cerevisiae deletion strains, locus YNL153C, strain GIM3, active compounds read low 0.0488 | S. cerevisiae deletion strains, locus YNL183C, strain NPR1, active compounds read low -0.00319 | S. cerevisiae deletion strains, locus YNL209W, strain ssb2, active compounds read low 0.0566 | S. cerevisiae deletion strains, locus YNL233W, strain BNI4, active compounds read low 0.0543 | S. cerevisiae deletion strains, locus YNL248C, strain rpa49, active compounds read low 0.0754 | S. cerevisiae deletion strains, locus YNL250W, strain rad50, active compounds read low 0.0626 | S. cerevisiae deletion strains, locus YNL271C, strain bni1, active compounds read low 0.0609 | S. cerevisiae deletion strains, locus YNL298W, strain CLA4, active compounds read low 0.0597 | S. cerevisiae deletion strains, locus YNL307C, strain MCK1, active compounds read low 0.0682 | S. cerevisiae deletion strains, locus YNL322C, strain KRE1 (second series), active compounds read low 0.0709 | S. cerevisiae deletion strains, locus YNL322C, strain KRE1, active compounds read low 0.0498 | S. cerevisiae deletion strains, locus YNR049C, strain mso1, active compounds read low 0.0539 | S. cerevisiae deletion strains, locus YNR052C, strain pop2, active compounds read low 0.0603 | S. cerevisiae deletion strains, locus YOL006C, strain TOP1, active compounds read low 0.0855 | S. cerevisiae deletion strains, locus YOL147C, strain pex11, active compounds read low 0.0565 | S. cerevisiae deletion strains, locus YOR001W, strain rrp6, active compounds read low 0.0676 | S. cerevisiae deletion strains, locus YOR061W, strain CKA2, active compounds read low 0.0412 | S. cerevisiae deletion strains, locus YOR069W, strain VPS5, active compounds read low 0.0494 | S. cerevisiae deletion strains, locus YOR070C, strain gyp1, active compounds read low 0.056 | S. cerevisiae deletion strains, locus YOR080W, strain dia2, active compounds read low 0.0619 | S. cerevisiae deletion strains, locus YOR083W, strain WHI5, active compounds read low 0.0654 | S. cerevisiae deletion strains, locus YOR106W, strain vam3, active compounds read low 0.0681 | S. cerevisiae deletion strains, locus YOR136W, strain idh2, active compounds read low 0.0689 | S. cerevisiae deletion strains, locus YOR144C, strain elg1, active compounds read low 0.0565 | S. cerevisiae deletion strains, locus YOR184W, strain ser1, active compounds read low 0.0727 | S. cerevisiae deletion strains, locus YOR231W, strain MKK1, active compounds read low 0.111 | S. cerevisiae deletion strains, locus YOR265W, strain rbl2, active compounds read low 0.0548 | S. cerevisiae deletion strains, locus YOR270C, strain vph1, active compounds read low 0.1 | S. cerevisiae deletion strains, locus YOR290C, strain snf2, active compounds read low 0.0637 | S. cerevisiae deletion strains, locus YOR316C, strain cot1, active compounds read low 0.0575 | S. cerevisiae deletion strains, locus YPL051W, strain arl3, active compounds read low 0.0621 | S. cerevisiae deletion strains, locus YPL055C, strain LGE1, active compounds read low 0.0743 | S. cerevisiae deletion strains, locus YPL078C, strain atp4, active compounds read low 0.0696 | S. cerevisiae deletion strains, locus YPL106C, strain sse1, active compounds read low 0.0938 | S. cerevisiae deletion strains, locus YPL240C, strain hsp82, active compounds read low 0.0556 | S. cerevisiae deletion strains, locus YPL241C, strain CIN2, active compounds read low 0.0514 | S. cerevisiae deletion strains, locus YPL256C, strain CLN2, active compounds read low 0.112 | S. cerevisiae deletion strains, locus YPR119W, strain clb2, active compounds read low 0.0611 | S. cerevisiae deletion strains, locus YPR141C, strain kar3, active compounds read low 0.0644 | S. cerevisiae deletion strains, locus YPR163C, strain tif3, active compounds read low 0.0667 | S. cerevisiae deletion strains, locus YPR167C, strain met16, active compounds read low 0.0591 | S. cerevisiae deletion strains, strain wtn01, active compounds read low 0.0603 | S. cerevisiae strains, strain wild type, active compounds read low 0.0494
inactive: S. cerevisiae deletion strains, locus YOL012C, strain htz1 0.234
